PAFAH1B3 inh: PAFAH1B3 (human) inhibition | Q15102 | recombinant PAFAH1B3, FP-rhodamine probe, fluorescence polarization | 340,000 tested, 0.28% active | inhibition, % at 3.39 µM;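 active = inhibition above the screen-wide average of all tested compounds plus 3 SD, cut at about 25% in these data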;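 also: 0% = enzyme with DMSO only and 100% = wells lacking PAFAH1B3 protein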
Target sequence (Q15102 whole entry, looked up): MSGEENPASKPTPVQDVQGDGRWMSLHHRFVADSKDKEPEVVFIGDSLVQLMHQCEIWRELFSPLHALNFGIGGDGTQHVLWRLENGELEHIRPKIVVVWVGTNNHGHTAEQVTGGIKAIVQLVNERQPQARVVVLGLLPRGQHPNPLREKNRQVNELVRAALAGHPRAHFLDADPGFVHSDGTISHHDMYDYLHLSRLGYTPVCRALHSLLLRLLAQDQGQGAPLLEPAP
PME-1 inh: blocks human protein phosphatase methylesterase 1. recombinant PME-1, FP-Rh probe fluorescence polarization. inhibition, % at 5.9 µM. 320,000 tested, 0.53% active;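 active = inhibition above the campaign mean of all compounds plus 3 SD, cut at about 26% in these data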;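 also: competitive labeling of PME-1 active site by serine hydrolase directed probe; 0% = PME-1 with DMSO and 100% = wells lacking PME-1 enzyme; inhibitors block probe labeling so polarization falls and inhibition rises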
PAFAH2 FP inh: PAFAH2 (human) inhibition; 340,000 tested, 0.99% active; inhibition, % at 3.39 µM; recombinant PAFAH2, FP-rhodamine activity probe, fluorescence polarization;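 active = inhibition above the mean over all tested compounds plus 3 SD, cut at about 30% in these data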;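 also: inhibitors block probe labeling of enzyme so polarization drops; 0% = enzyme with DMSO and 100% = wells lacking PAFAH2 protein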
pPAFAH inh: inhibitors of human plasma PAF acetylhydrolase (pPAFAH); recombinant pPAFAH, FP-rhodamine probe fluorescence polarization; inhibition, % at 3.39 µM; 330,000 tested, 1.5% active;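 active = inhibition above the mean inhibition across the screen plus 3 SD, cut at about 25% in these data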;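 also: inhibitors block binding of the rhodamine activity-based probe so polarization drops; 0% = enzyme with DMSO and 100% = wells lacking pPAFAH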
PAFAH1B2 FP inh: PAFAH1B2 (human) inhibition; P68402; recombinant PAFAH1B2, FP-rhodamine activity probe, fluorescence polarization; inhibition, % at 3.39 µM; 340,000 tested, 1.2% active; AID 492953;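 active = inhibition above the mean of all tested compounds plus 3 SD, cut at about 24% in these data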;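 also: 0% = enzyme with DMSO and 100% = wells lacking PAFAH1B2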
Fam108B counter: blocks mouse Fam108B hydrolase in RBBP9 counter-screen | recombinant Fam108B, FP-Rh probe fluorescence polarization | inhibition, % at 9.51 µM | 300,000 tested, 0.33% active | AID 1947;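 active = inhibition above the screen mean inhibition plus 3 SD, computed separately per campaign, cut at about 18% in these data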;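 also: inhibitors lower polarization as less probe binds the enzyme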
* marks the source's active call; other numbers are inactive results; . = no result shown. Hits are enriched below; roughly 2.9% of the tested compounds scored in any of these assays.

SMILES	PAFAH1B3 inh	PME-1 inh	PAFAH2 FP inh	pPAFAH inh	PAFAH1B2 FP inh	Fam108B counter
Cc1c(NC(=O)C(C)OC(=O)C23CC4CC(CC(Br)(C4)C2)C3)c(=O)n(-c2ccccc2)n1C (stereo not given)	2.1	3.1	-2.6	-8.0	48.0*	-1.2
O=C(O)CCc1c(C(=O)O)[nH]c2ccccc12	4.9	-1.8	-3.8	4.6	1.5	2.1
Cn1c(CCN2CCCC2)nc2cc(NS(=O)(=O)c3ccc(Cl)cc3)ccc21	2.3	2.5	4.8	10.4	28.1*	-4.9
Cc1ccc(C)c(N2CCN(c3ncccc3[N+](=O)[O-])CC2)c1	6.0	4.3	2.4	27.6*	4.3	-4.8
COCCCn1c(SCC(=O)Nc2sc3c(c2C#N)CCCC3)nnc1-c1ccncc1	2.8	11.3	11.3	25.7*	-0.2	1.4
CCOc1cc(N(CC)CC)ccc1/C=C(/C#N)c1nc2ccccc2[nH]1	15.1	29.9*	14.4	26.8*	12.7	8.0
CC(C)CNS(=O)(=O)c1cc2c3c(c1)CCC(=O)N3CCC2	-0.1	-9.9	8.9	3.7	-3.4	3.9
Cc1ccc(NC(=O)CCc2nc3ccccc3c(=O)[nH]2)cc1S(=O)(=O)N1CCOCC1	2.2	4.6	4.7	-0.2	0.8	4.1
Cc1c(C(=O)OCCOc2ccc(Br)cc2)sc(=S)n1C	3.3	4.5	2.6	-1.4	28.0*	0.5
CC(C)(c1ccccc1)c1ccc(OCC2CO2)cc1 (stereo not given)	0.9	4.1	-9.2	25.4*	17.4	-0.7
O=C(COC(=O)CNC(=O)c1ccc(Br)cc1)NCCC1=CCCCC1	7.3	-1.9	4.5	11.0	1.4	-2.0
C=CCNC(=O)c1onc(CSc2ccc(C)c(C)c2)c1C(=O)O	11.0	-3.1	2.7	-1.4	4.9	5.9
COc1cccc(C=O)c1OC(=O)N1CCOCC1	7.7	1.4	-4.1	-3.3	3.7	4.2
CCOc1cc(CNc2ccc(N3CCOCC3)cc2)cc(Br)c1OCC	8.0	1.0	7.3	25.0*	3.6	6.2
Cc1cccc(OCc2nnc(SCC(=O)N(c3ccccc3)C3CCS(=O)(=O)C3)o2)c1 (stereo not given)	3.2	0.7	2.0	1.6	5.0	.
COc1cc(CNC(C)c2ccccc2)cc(Br)c1OCc1ccccc1 (stereo not given)	-3.1	1.0	-1.5	5.2	-0.1	-6.6
N#Cc1ccc(-c2ccco2)nc1SCC(=O)c1ccc(Cl)cc1	2.5	-2.7	0.5	38.9*	6.7	0.8
CCN(CC)CCCNC(=O)Cn1cnc2ccc(S(=O)(=O)N3CCC(C)CC3)cc2c1=O	7.7	2.1	3.7	0.5	6.7	0.2
Cc1ccc(C(=O)O)cc1NC(=O)CSc1nnc(-c2ccccc2F)n1C1CCCCC1	9.2	.	6.5	2.5	26.0*	.
CCN(CC)S(=O)(=O)c1ccc(N2CCOCC2)c(NC(=O)c2c3c(nc4ccccc24)CCC3)c1	-2.8	1.7	17.4	26.3*	-5.8	1.1
COc1ccc(C(=O)COC(=O)/C=C/c2ccccc2[N+](=O)[O-])cc1	3.1	.	3.1	18.3	6.3	.
CCCC(C)NC(=O)COc1ccc(S(=O)(=O)N2CCCC2)cc1 (stereo not given)	-2.2	3.5	-3.3	-0.7	-3.1	-4.2
Cc1cc(C(=O)NCCN2CCOCC2)c2ccccc2n1	-3.2	.	-1.4	-4.3	-2.1	.
O=C(COc1c(Br)cc(Br)c2cccnc12)Nc1ccccc1F	10.8	1.0	3.7	30.3*	2.3	-7.7
CCc1nc2ccc(C(=O)NCCc3ccc(OC)c(OC)c3)cc2nc1CC	13.2	4.5	4.1	1.1	3.4	-2.4
N/C(Cc1ccc([N+](=O)[O-])cc1)=N\OC(=O)c1ccc(Br)cc1	6.3	2.3	40.5*	29.7*	2.5	3.5
